High-throughput results as filed in PubChem.
Sampled rows, rich in hits. Any-hit rate of the full collection: about 1.3%.
LYPLA2 counter – counter-screen for PME1 inhibitors: inhibitors of human LYPLA2. O95372. recombinant LYPLA2, FP-Rh probe fluorescence polarization. inhibition, % at 5.9 µM. 320,000 tested, 0.38% active;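 active = inhibition above the screen-wide mean plus 3 SD, limit set per campaign, cut at about 26% in these data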
Target sequence (O95372 whole entry, looked up): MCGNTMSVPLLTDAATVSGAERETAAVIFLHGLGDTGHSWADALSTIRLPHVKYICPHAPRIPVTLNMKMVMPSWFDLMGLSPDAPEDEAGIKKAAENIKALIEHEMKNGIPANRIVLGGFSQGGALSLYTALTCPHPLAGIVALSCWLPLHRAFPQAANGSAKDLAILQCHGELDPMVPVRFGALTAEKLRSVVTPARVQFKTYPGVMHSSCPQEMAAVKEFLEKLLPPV
ZTA DNA inh – blocks Epstein-Barr virus ZTA, an EBNA-1 counter-screen; ZTA-DNA binding, fluorescence polarization; AID 2234; 320,000 tested, 0.15% active; inhibition, % at 11 µM; P03206; in the data active = inhibition above about 33%
LYPLA1 counter – blocks human lysophospholipase 1, a PME1 counter-screen | O75608 | recombinant LYPLA1, FP-Rh probe fluorescence polarization | inhibition, % at 5.9 µM | 320,000 tested, 0.16% active | AID 2174;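 active = inhibition above the mean of all tested compounds plus 3 SD, set per campaign, cut at about 14% in these data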;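 also: inhibitors block serine hydrolase probe labeling of LYPLA1 so polarization falls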
EBNA-1 inhibitor – blocks EBNA-1 binding to DNA | EBNA-1 DNA binding, fluorescence polarization | inhibition, % at 14.8 µM | 300,000 tested, 0.34% active; in the data active = inhibition above about 28%
PREPL inhibitor – human PREPL enzyme inhibition; recombinant PREPL, fluorescence polarization activity-based probe; inhibition, % at 5.96 µM; 320,000 tested, 0.68% active; Q4J6C6; AID 2751
PREPL inh cf – confirmation of human PREPL enzyme inhibitors. shares compounds with PREPL inhibitor. recombinant PREPL, fluorescence polarization activity probe. inhibition, % at 5.96 µM. 2,000 tested, 67% active. AID 2803
Of the large screens only hits and unclear results are named; the others gave an inactive call (follow-up assays come after a bar, where shown). Rule as the data show it, unless noted: active = inhibition above about 43%; inactive = the rest.

Cc1sc2nc(SCC(=O)NCc3ccco3)n(Cc3ccccc3)c(=O)c2c1C	none
Cc1ccc2nc(-c3ccccn3)c(NC3CCCC3)n2c1	PREPL inhibitor 64 | PREPL inh cf 70
c1ccc(-c2nc(NCc3ccco3)c3ccccc3n2)nc1	PREPL inhibitor 47.1 | PREPL inh cf 46.7
Nc1cc(-c2ccccc2)nn1Cc1ccc(Cl)cc1	none
C#CCOCCOCCOCCNc1nc(N2CCN(C(=O)C(Cc3ccc(O)cc3)n3cc(C(N)CC(C)C)nn3)CC2)nc(N2CCN(C(=O)C(Cc3cc4ccccc4[nH]3)n3cc(C(N)C(C)CC)nn3)CC2)n1 (stereo not drawn)	PREPL inhibitor 51 | PREPL inh cf 51
COc1cc(C2/C(=C(\O)c3ccc4c(c3)CC(C)O4)C(=O)C(=O)N2CCCn2ccnc2)cc(OC)c1OC (stereo not drawn)	none
COC(=O)c1ccc(N2CCN(c3ccccc3)CC2)c(NC(=O)C2CC2)c1	PREPL inhibitor 50 | PREPL inh cf inactive
N#CCC(=O)Nc1ncn(Cc2ccccc2Cl)n1	PREPL inhibitor 54 | PREPL inh cf inactive
O=C(Nc1ccncc1)C1CCN(S(=O)(=O)c2ccc(Cl)c(C(F)(F)F)c2)CC1	none (no result: EBNA-1 inhibitor)
C[C@H]1CN([C@@H](C)CO)C(=O)c2cccc(NS(=O)(=O)c3ccc(Cl)cc3)c2O[C@@H]1CN(C)CC1CCCCC1	PREPL inhibitor 61 (no result: LYPLA2 counter, ZTA DNA inh, LYPLA1 counter, EBNA-1 inhibitor) | PREPL inh cf 50
O=C(COC(=O)CCC(=O)c1ccc(F)cc1)Nc1ccc(Cl)cn1	none (no result: LYPLA2 counter, ZTA DNA inh, LYPLA1 counter, EBNA-1 inhibitor)
CCn1c(O)c(/C=N/N=C/c2ccccc2)c2ccc(C3=NNC(=O)CC3)cc21	PREPL inhibitor 72 | PREPL inh cf 65
CC[n+]1ccc(C)c2cc(S(=O)C(F)(F)F)ccc21 (stereo not drawn)	none
S=C(c1ccc(N2CCCC2)c(Br)c1)N1CCCCC1	none
CC(=O)Nc1cc(C(=O)N(C)Cc2ccccc2)ccc1S(=O)(=O)c1ccc(C)cc1	none
Cc1c(CCOC(=O)c2cc([N+](=O)[O-])cc([N+](=O)[O-])c2)sc[n+]1CC(=O)c1ccccc1	PREPL inhibitor 55.8 | PREPL inh cf 50.2
CCn1cnc2cc(NCc3ccc(OC)cc3)ccc21	none
COc1ccc(NC(=O)Nc2ccc3c(c2)C(=O)N([C@@H](C)CO)C[C@@H](C)[C@@H](CN(C)CC2CCCCC2)O3)cc1	none (no result: LYPLA2 counter, ZTA DNA inh, LYPLA1 counter, EBNA-1 inhibitor)
CCC(=O)OC1(C)C(=O)C=C2C=C(CCCCNC(=O)OC(C)(C)C)OC=C2C1=O (stereo not drawn)	none
C#CCOCCOCCOCCNc1nc(N2CCN(C(=O)[C@H](Cc3ccc(O)cc3)n3cc([C@@H](N)C(C)CC)nn3)CC2)nc(N2CCN(C(=O)[C@H](Cc3cc4ccccc4[nH]3)n3cc([C@@H](N)Cc4ccc(O)cc4)nn3)CC2)n1 (stereo partly drawn)	PREPL inhibitor 53 | PREPL inh cf 48
CCc1ccc(C(=O)C(C)OC(=O)CNS(=O)(=O)c2ccc(C)cc2)cc1 (stereo not drawn)	none
COc1ccc(NC(=O)CCCNC(=O)Cn2cnc3sc(C)c(C)c3c2=O)cc1Cl	none
CC[n+]1ccc(C)c2cc(P(=O)(c3ccccc3)c3ccccc3)ccc21	PREPL inhibitor 57 | PREPL inh cf inactive
CCOc1ccc(-n2c(SCC(=O)NC)nnc2-c2ccco2)cc1	none
COc1ccc(N2CCN(CCC(O)c3ccc4ccccc4c3)CC2)cc1 (stereo not drawn)	PREPL inhibitor 70.5 | PREPL inh cf 68.1
COc1ccc(NC(C)=O)cc1S(=O)(=O)Nc1ccc(C(=O)N2CCCC2)cc1	none
CN1CCN(C(=O)C2=C[C@@H](c3ccccc3)C[C@@H](OCc3ccc(CO)cc3)O2)CC1	PREPL inhibitor 45.7 | PREPL inh cf 49.3
COc1cc(CNc2ccc(N3CCN(C(C)=O)CC3)cc2)ccc1OCc1ccc(F)cc1	PREPL inhibitor 45 | PREPL inh cf inactive
COc1ccc(CC2(CO)CCN(S(=O)(=O)c3cccc4cccnc34)CC2)cc1	PREPL inhibitor 50.5 | PREPL inh cf inactive
CSc1ccc(C=NNc2ccc(S(=O)(=O)Nc3ccccc3C(=O)O)cc2[N+](=O)[O-])cc1	none (no result: LYPLA2 counter, ZTA DNA inh, LYPLA1 counter, EBNA-1 inhibitor)
CCOc1ccc(OCCOC(=O)C2CCN(S(=O)(=O)c3ccc(C)c(C)c3)CC2)cc1	none
O=C(C1=C[C@@H](c2ccc(Br)cc2)C[C@@H](OCc2ccc(CO)cc2)O1)N1CCN(Cc2ccccc2)CC1	PREPL inhibitor 65.5 | PREPL inh cf 53.4
O=C(O)c1ccccc1NS(=O)(=O)c1ccc(NN=Cc2ccccc2F)c([N+](=O)[O-])c1	PREPL inhibitor 55 (no result: LYPLA2 counter, ZTA DNA inh, LYPLA1 counter, EBNA-1 inhibitor) | PREPL inh cf 56
